# Laboratory results as given in the supplement of paper PMC6089552.
# Hit rate of the full screen: of about 3,200 compounds, about 300 (9.4%) showed activity. The sample holds actives, similar compounds and a random draw of the others, so the mix is not that of the screen. Unmarked numbers belong to inactive results.
# Tested on: A673/TR/shEF
# Experiment: cell viability (LOESS-normalised, relative to median of negative controls) (log2 ratio); higher = more viable cells (less compound effect), active = hit call of the paper (over 3 MAD below the median)
# Settings: treatment time: 72 h
# Summary of the method: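 A673/TR/shEF Ewing sarcoma cells (1,500 per well, 384-well plates) were grown with or without doxycycline to induce EWS-FLI1 shRNA knockdown, starting 24 h before compounds. Library compounds at two or more concentrations, with DMSO controls, were added for three days. Cell viability was read by CellTiter-Glo luminescence on an Envision reader, then LOESS-corrected per plate, divided by the median of negative controls and log2-transformed. Hits were wells at least three median absolute deviations from the median of all screened wells.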
# [1] = 0.25 µM, library screen: screen1, EWS-FLI1 expression: high (no doxycycline)
# [2] = 0.25 µM, library screen: screen1, EWS-FLI1 expression: low (doxycycline-induced shRNA knockdown)
# [3] = 2.5 µM, library screen: screen1, EWS-FLI1 expression: high (no doxycycline)
# [4] = 2.5 µM, library screen: screen1, EWS-FLI1 expression: low (doxycycline-induced shRNA knockdown)
# [5] = 0.103 µM, library screen: screen3, EWS-FLI1 expression: high (no doxycycline)
# [6] = 0.103 µM, library screen: screen3, EWS-FLI1 expression: low (doxycycline-induced shRNA knockdown)
# [7] = 0.308 µM, library screen: screen3, EWS-FLI1 expression: high (no doxycycline)
# [8] = 0.308 µM, library screen: screen3, EWS-FLI1 expression: low (doxycycline-induced shRNA knockdown)
# [9] = 0.926 µM, library screen: screen3, EWS-FLI1 expression: high (no doxycycline)
# [10] = 0.926 µM, library screen: screen3, EWS-FLI1 expression: low (doxycycline-induced shRNA knockdown)
# [11] = 2.8 µM, library screen: screen3, EWS-FLI1 expression: high (no doxycycline)
# [12] = 2.8 µM, library screen: screen3, EWS-FLI1 expression: low (doxycycline-induced shRNA knockdown)
# [13] = 8.3 µM, library screen: screen3, EWS-FLI1 expression: high (no doxycycline)
# [14] = 8.3 µM, library screen: screen3, EWS-FLI1 expression: low (doxycycline-induced shRNA knockdown)
# [15] = 25 µM, library screen: screen3, EWS-FLI1 expression: high (no doxycycline)
# [16] = 25 µM, library screen: screen3, EWS-FLI1 expression: low (doxycycline-induced shRNA knockdown)
# [17] = 0.25 µM, library screen: screen2, EWS-FLI1 expression: high (no doxycycline)
# [18] = 0.25 µM, library screen: screen2, EWS-FLI1 expression: low (doxycycline-induced shRNA knockdown)
# [19] = 2.5 µM, library screen: screen2, EWS-FLI1 expression: high (no doxycycline)
# [20] = 2.5 µM, library screen: screen2, EWS-FLI1 expression: low (doxycycline-induced shRNA knockdown)
# [21] = 0.025 µM, library screen: screen2, EWS-FLI1 expression: high (no doxycycline)
# [22] = 0.025 µM, library screen: screen2, EWS-FLI1 expression: low (doxycycline-induced shRNA knockdown)
# [23] = 25 µM, library screen: screen2, EWS-FLI1 expression: high (no doxycycline)
# [24] = 25 µM, library screen: screen2, EWS-FLI1 expression: low (doxycycline-induced shRNA knockdown)
smiles,measurement,setting,value
CC(C)CCC[C@@H](C)[C@H]1CC[C@H]2C3=CC[C@H]4C[C@@H](O)CC[C@]4(C)[C@H]3CC[C@]12C,cell viability (log2),[1],-0.0717
same,cell viability (log2),[2],-0.021
same,cell viability (log2),[3],0.0758
same,cell viability (log2),[4],0.0695
C[C@H]1COC2=C1C(=O)C(=O)c1c2ccc2c1CCCC2(C)C,cell viability (log2),[5],0.0338
same,cell viability (log2),[6],0.0754
same,cell viability (log2),[7],0.0526
same,cell viability (log2),[8],0.0683
same,cell viability (log2),[9],0.0196
same,cell viability (log2),[10],0.0264
same,cell viability (log2),[11],-0.0315
same,cell viability (log2),[12],-0.0274
same,cell viability (log2),[13],0.0932
same,cell viability (log2),[14],-0.035
same,cell viability (log2),[15],-0.196 (active)
same,cell viability (log2),[16],-0.308 (active)
CCN1CCC[C@H]1CNC(=O)c1c(OC)ccc(I)c1O,cell viability (log2),[17],0.251
same,cell viability (log2),[18],0.174
same,cell viability (log2),[19],0.0364
same,cell viability (log2),[20],0.15
Cc1ccsc1C=C1SC(=S)N(CC(=O)O)C1=O,cell viability (log2),[1],0.0973
same,cell viability (log2),[2],0.0799
same,cell viability (log2),[3],0.133
same,cell viability (log2),[4],0.152
C=CCN1C(=O)/C(=C2\SC(=S)N(c3c(C)n(C)n(-c4ccccc4)c3=O)C2=O)c2ccccc21,cell viability (log2),[1],-0.0187
same,cell viability (log2),[2],-0.00404
same,cell viability (log2),[3],0.0713
same,cell viability (log2),[4],-0.0309
OCC(O)C1NCC(O)C1O (stereo not drawn),cell viability (log2),[17],0.0417
same,cell viability (log2),[18],0.103
same,cell viability (log2),[19],0.000766
same,cell viability (log2),[20],0.0189
Cc1cc(N)c2ccccc2[n+]1CCCCCCCCCC[n+]1c(C)cc(N)c2ccccc21,cell viability (log2),[1],0.139
same,cell viability (log2),[2],0.0436
same,cell viability (log2),[17],0.122
same,cell viability (log2),[18],0.0489
same,cell viability (log2),[3],-1.46 (active)
same,cell viability (log2),[4],-0.54 (active)
same,cell viability (log2),[19],-0.865 (active)
same,cell viability (log2),[20],-0.463 (active)
CC[C@H]1C(=O)OC[C@@H]1Cc1cccn1C,cell viability (log2),[1],0.154
same,cell viability (log2),[2],0.0128
same,cell viability (log2),[3],0.143
same,cell viability (log2),[4],0.0953
CC12CCCC(O)(C1)C1CC(C)(C)C1CC2 (stereo not drawn),cell viability (log2),[1],0.066
same,cell viability (log2),[2],-0.02
same,cell viability (log2),[3],0.0972
same,cell viability (log2),[4],0.0732
Oc1ccc([C@H]2Oc3cc(O)cc(O)c3C[C@H]2O)cc1,cell viability (log2),[1],0.0303
same,cell viability (log2),[2],-0.000667
same,cell viability (log2),[3],0.0839
same,cell viability (log2),[4],-0.00856
Oc1ccc([C@@H]2Oc3ccc(O)cc3[C@@H]3CCC[C@@H]32)cc1,cell viability (log2),[5],-0.0128
same,cell viability (log2),[6],0.0648
same,cell viability (log2),[7],-0.0264
same,cell viability (log2),[8],-0.0313
same,cell viability (log2),[9],-0.0384
same,cell viability (log2),[10],0.0122
same,cell viability (log2),[11],-0.0259
same,cell viability (log2),[12],0.00446
same,cell viability (log2),[13],-0.0456
same,cell viability (log2),[14],0.0022
same,cell viability (log2),[15],-0.181 (active)
same,cell viability (log2),[16],-0.0464
Oc1ccc2c(c1)OC[C@H]1c3cc4c(cc3O[C@@H]21)OCO4,cell viability (log2),[1],0.0543
same,cell viability (log2),[2],-0.104
same,cell viability (log2),[3],0.119
same,cell viability (log2),[4],0.0894
COc1cc(CN2CCN(Cc3cccc(OC)c3OC)CC2)c([N+](=O)[O-])cc1OC,cell viability (log2),[1],0.00876
same,cell viability (log2),[2],0.0541
same,cell viability (log2),[3],0.119
same,cell viability (log2),[4],-0.0278
CC1(C)OC(=O)CC(O)[C@@]2(C)C1CC(=O)[C@]1(C)C2CCC2(C)C(c3ccoc3)OC(=O)[C@H]3O[C@]321 (stereo partly drawn),cell viability (log2),[1],0.0277
same,cell viability (log2),[2],0.0481
same,cell viability (log2),[3],0.0671
same,cell viability (log2),[4],0.0691
C[C@]12CCC3c4ccc(OC(=O)CCC(=O)O)cc4CCC3C1CCC2=O (stereo partly drawn),cell viability (log2),[1],0.126
same,cell viability (log2),[2],0.0832
same,cell viability (log2),[3],0.102
same,cell viability (log2),[4],0.0823
C=C/C(C)=C\C[C@@H]1[C@@]2(C)CCCC(C)(C)[C@@H]2CC[C@@]1(C)O,cell viability (log2),[1],0.0522
same,cell viability (log2),[2],0.0309
same,cell viability (log2),[3],0.126
same,cell viability (log2),[4],0.0611
COc1cc2c(cc1O)CC[C@@H]1[C@@H]2CC[C@]2(C)[C@@H](O)CC[C@@H]12,cell viability (log2),[5],0.0202
same,cell viability (log2),[6],0.0975
same,cell viability (log2),[17],0.11
same,cell viability (log2),[18],0.04
same,cell viability (log2),[7],0.0934
same,cell viability (log2),[8],0.0693
same,cell viability (log2),[9],-0.0172
same,cell viability (log2),[10],0.0926
same,cell viability (log2),[19],0.0437
same,cell viability (log2),[20],0.0893
same,cell viability (log2),[11],0.045
same,cell viability (log2),[12],0.00908
same,cell viability (log2),[13],-0.104
same,cell viability (log2),[14],-0.0169
same,cell viability (log2),[15],-1.25 (active)
same,cell viability (log2),[16],-0.177 (active)
C[C@]12CC[C@@H]3c4ccc(O)cc4CC[C@H]3[C@@H]1CC[C@@H]2O,cell viability (log2),[5],0.029
same,cell viability (log2),[6],-0.00908
same,cell viability (log2),[1],0.122
same,cell viability (log2),[2],0.00576
same,cell viability (log2),[17],0.147
same,cell viability (log2),[18],0.0497
same,cell viability (log2),[7],0.101
same,cell viability (log2),[8],0.0915
same,cell viability (log2),[9],0.111
same,cell viability (log2),[10],0.0539
same,cell viability (log2),[3],0.0979
same,cell viability (log2),[4],0.0174
same,cell viability (log2),[19],0.0738
same,cell viability (log2),[20],0.0113
same,cell viability (log2),[11],0.127
same,cell viability (log2),[12],0.0786
same,cell viability (log2),[13],0.135
same,cell viability (log2),[14],0.0545
same,cell viability (log2),[15],0.166
same,cell viability (log2),[16],0.0719
C[C@]12CCC3c4ccc(OS(=O)(=O)O)cc4CCC3C1CC[C@H]2O (stereo partly drawn),cell viability (log2),[1],0.0646
same,cell viability (log2),[2],0.0512
same,cell viability (log2),[3],0.0988
same,cell viability (log2),[4],0.092
COc1ccccc1CN1CCN(Cc2ccc(OC)c(OC)c2)CC1,cell viability (log2),[1],0.0157
same,cell viability (log2),[2],0.078
same,cell viability (log2),[3],0.0565
same,cell viability (log2),[4],0.0117
CC(C)(C)c1ccccc1OCC(O)CN1CCCCC1 (stereo not drawn),cell viability (log2),[1],0.09
same,cell viability (log2),[2],0.0909
same,cell viability (log2),[3],0.176
same,cell viability (log2),[4],0.0864
CC(=O)Oc1ccc(-c2coc3cc(OC(C)=O)ccc3c2=O)cc1,cell viability (log2),[1],0.152
same,cell viability (log2),[2],0.0716
same,cell viability (log2),[3],0.0709
same,cell viability (log2),[4],0.0455
CCOC(=O)C1(O)Oc2cc(OC)cc(OC)c2C(=O)C1c1ccccc1 (stereo not drawn),cell viability (log2),[1],0.122
same,cell viability (log2),[2],0.103
same,cell viability (log2),[3],0.112
same,cell viability (log2),[4],0.086
CCN(CC)CCCC(C)Nc1c2ccc(Cl)cc2nc2ccc(OC)cc12 (stereo not drawn),cell viability (log2),[21],0.148
same,cell viability (log2),[22],0.0788
same,cell viability (log2),[1],0.215
same,cell viability (log2),[2],0.197
same,cell viability (log2),[17],0.0911
same,cell viability (log2),[18],0.0849
same,cell viability (log2),[3],0.176
same,cell viability (log2),[4],0.252
same,cell viability (log2),[19],0.0338
same,cell viability (log2),[20],0.0518
same,cell viability (log2),[23],-4.23 (active)
same,cell viability (log2),[24],-2.71 (active)
CCN(CCO)CCCC(C)Nc1ccnc2cc(Cl)ccc12 (stereo not drawn),cell viability (log2),[1],0.00358
same,cell viability (log2),[2],0.138
same,cell viability (log2),[3],0.146
same,cell viability (log2),[4],0.0473
CCN(CC)CCCC(C)Nc1ccnc2cc(Cl)ccc12 (stereo not drawn),cell viability (log2),[21],0.158
same,cell viability (log2),[22],0.0518
same,cell viability (log2),[1],0.0569
same,cell viability (log2),[2],0.0751
same,cell viability (log2),[17],0.0978
same,cell viability (log2),[18],0.0902
same,cell viability (log2),[3],0.0579
same,cell viability (log2),[4],0.079
same,cell viability (log2),[19],0.0873
same,cell viability (log2),[20],0.0425
same,cell viability (log2),[23],0.0565
same,cell viability (log2),[24],0.0987
